Reference: ChEMBL document CHEMBL4888484, “Replenishing the malaria drug discovery pipeline: Screening and hit evaluation of the MMV Hit Generation Library 1 (HGL1) against asexual blood stage Plasmodium falciparum ,using a nano luciferase reporter read-out” (2022)
Among all 150,000 compounds or so, about 540 (0.36%) showed an effect of 50% or more. The list comes from a sample in which strong results are over-represented; it also holds similar structures and randomly drawn compounds.

test system: Plasmodium falciparum; assay: Primary screen in NF54 nanoGlo assay, in single point, at 2uM, 72h; a lower Z score goes with more inhibition; format: functional, Erythrocyte; settings: timepoint 72 hour

| Compound | % Inhibition [%] | Z score |
| --- | --- | --- |
| CN1CCC(NCC[C@@H](Cc2ccccc2Cl)c2ccc(Cl)cc2)CC1 | 72 | -14.93 |
| Cc1cccc(NC(=O)c2c[nH]c3nc(C)ccc3c2=O)c1 | 4 | -0.5 |
| CCOc1ccc(NC(=O)Cc2c(O)nc3ccccc3c2O)cc1 | -9 | 1.39 |
| O=C(Nc1ccc(Br)cn1)c1ccc(-c2ccc(Cl)c(Cl)c2)o1 | 31 | -3.51 |
| COc1ccc2[nH]c3c(c2c1)CCN(C(=O)c1ccc(C)c(C)c1)[C@@H]3c1ccccc1OC | 84 | -11.27 |
| COc1ccc(C[C@@H]2C3=C(CCCC3)CCN2C(=O)c2cc(C)on2)cc1 | -5 | 0.97 |
| Cc1ccsc1CN(Cc1cccnc1)CC(C)C | -9 | 0.87 |
| O=C1COc2ccccc2N1Cc1nc(-c2ccc(N3CCOCC3)cc2)no1 | -19 | 2.51 |
| COc1cc2ccc1OCC(=O)N[C@@H](C)C(=O)N(C)CCCCN(C(=O)c1cc(Cl)cn1C)CCCNC2=O | -24 | 3.05 |
| O=C(NCc1n[nH]c(=O)[nH]1)c1ccc(Br)c(F)c1 | -6 | 0.79 |
| O=C1NC(=O)c2ccc3c4c(ccc1c24)C(=O)N(c1ccccc1)C3=O | 73 | -8.98 |
| O=C1N(CC2CCCCC2)CCC[C@@]1(O)CN1CCOCC1 | -7 | 1.35 |
| Cc1nn(C)cc1-c1nn(-c2nc(C3CC3)cc(C(F)(F)F)n2)c(-c2cn(C)nc2C)c1C | 46 | 0.79 |
| O=S(=O)(c1ccc2c(c1)OCCO2)N1CC[C@H](Oc2ccncc2Cl)C1 | -7 | 1.4 |
| CC(C)CC(=O)N(Cc1nccn1Cc1ccc(Cl)cc1Cl)CC1CC1 | -8 | 0.76 |
| COC1(C)CCN(C(=O)c2ccon2)CC1 | -4 | 0.52 |
| O=C(CCc1cc2n(n1)CCN(Cc1ccc3ccccc3n1)C2)NCCO | -16 | 2.81 |
| Clc1cccc(-c2ccc(CNC3CCCCC3)o2)c1 | -9 | 1.31 |
| CC(=O)c1cc(Br)ccc1NCC(=O)N(C)CCC#N | -26 | 2.93 |
| O=C(Cn1cc2c(n1)CCCCCC2)NCCc1ccc(Cl)cc1 | 6 | -0.96 |
| O=C1CCCN1[C@H]1CCCN(S(=O)(=O)CC2CCCCC2)CC1 | -7 | 1.12 |

| Compound | % Inhibition [%] | Z score |
| --- | --- | --- |
| CC(C)C(=O)N1CCc2ccc(OCc3nc(C(=O)N(C)Cc4ccccc4)cs3)cc2[C@@H]1c1ccccc1 | 1 | -0.07 |
| O=C(Cn1ncn2nccc2c1=O)Nc1cc(Cl)cc(Cl)c1 | -3 | 0.43 |
| CNC(=O)CCCN(C)c1ccnc2cc(Br)cnc12 | -9 | 1.06 |
| Cc1cc(C(=O)N[C@@H]2COC(C)(C)C2)n(C2CCOCC2)n1 | 3 | -0.34 |
| COc1nccnc1NCC1(N(C)C)CCCCC1 | 2 | -0.41 |
| Cc1ccccc1C(=O)N(Cc1cccc(F)c1)c1ccc(CC(=O)NCCN2CCCCC2)cc1 | 58 | -4.25 |
| COc1ccc([C@@H]2N(c3ccc(Cl)cc3)OC(=O)N2c2ccccc2)cc1 | 1 | -0.09 |
| O=C(N[C@@H](CN1CCCC1)c1ccccc1)N1CCC(c2ccn[nH]2)CC1 | 50 | -8.21 |
| COc1ccc(CN2C[C@H]3CC[C@@H](C2)N(C(=O)c2nc(C)c[nH]2)C3)cc1 | -2 | 0.32 |
| Cn1cc([C@@H]2CCCN2Cc2nccn2Cc2ccccc2)cn1 | -5 | 0.74 |
| CCN1C[C@]2(CCCN(C(=O)c3ccccc3N3CCCC3)C2)CCC1=O | 7 | -1.03 |
| CC(C)c1ncc(CN(C)S(=O)(=O)N(C)C2CCCCC2)cn1 | -9 | 1.04 |
| Cc1cccc(CN2CCC[C@@](O)(CN3CCN(CC4CC4)CC3)C2=O)c1 | -10 | 1.1 |
| O=C(NCCN1CCCCC1)c1n[nH]c2c1CCc1ccccc1-2 | 52 | -0.47 |
| CCOC(=O)Nc1nc(C)c(-c2nc3ccccc3c(=O)n2-c2ccc(OC)cc2)s1 | 37 | 0.52 |
| CCc1nc2c(c(OC3CCN(C(=O)c4ccn(CC)n4)CC3)n1)CCOCC2 | -11 | 1.12 |
| Cc1nn(-c2nc3ccccc3[nH]2)c2c1[C@@H](c1ccc(Cl)c(Cl)c1)CC(=O)N2 | 14 | -1.74 |
| Cc1cc(NCc2c(C)noc2C)nc(C2CC2)n1 | -7 | 1.22 |
| Cc1ccsc1-c1noc([C@@H]2COCCN2C)n1 | 87 | -14.98 |
| CCc1cccc(Nc2nc3ccncc3n(C(C)C)c2=O)c1 | 1 | -0.13 |
| C[C@H]1NC(=O)N(c2cccc(C#N)c2)C1=O | -4 | 0.53 |

| Compound | % Inhibition [%] | Z score |
| --- | --- | --- |
| CCOC(=O)C1CCCN(C2CCN(C(=O)CCC3(Cc4ccc(C)cc4)CCC(=O)N3)CC2)C1 (centres undefined) | -5 | 0.68 |
| COc1ccc(-c2cc3n(n2)C[C@@](C)(C(=O)NCc2ccccc2OC)N(c2ccc(C)cc2)C3=O)cc1 | -4 | 0.55 |
| COC1(C)CC(N(C)C(=O)[C@@H]2Cc3cncn3C(=O)N2)C1(C)C (some centres undefined) | -3 | 0.52 |
| COCC1(CNC(=O)c2ccc(-c3ccncc3C)cc2)CCC1 | 8 | -1 |
| COc1cccc(-c2nc(C)c(C(=O)Nc3nc(C(C)C)n[nH]3)s2)c1 | 68 | -7.28 |
| CC(C)Cc1ccc(CN2CCN([C@H]3CCNC3)CC2)s1 | -6 | 0.81 |
| CCN(CCN(C)C)C(=O)c1cccc(-c2ccc3nccc(N)c3c2)c1 | 96 | -13.62 |
| Cc1cc(N2C[C@H]3CC[C@@H](C2)[C@H]3N(C)C)nc(Nc2cccc(O)c2)n1 | 77 | -8.01 |
| O=C(O)C[C@@H]1CN(C(=O)c2ccc3c(c2)OCO3)C[C@@H]1c1c[nH]nn1 | -3 | 0.47 |
| COCc1cnc(NC(=O)NC2(c3ncccn3)CCOCC2)s1 | 52 | -0.94 |
| COc1ccc(N2CCN(C(=O)c3ccn4c(-c5ccccc5)nnc4c3)CC2)cc1 | -3 | 0.29 |
| CN1CCCN(c2ccc(NC(=O)c3nn(-c4ccccc4)c(=O)c4ccccc34)cc2F)CC1 | 82 | -6.28 |
| O=C1N[C@@H](c2cccc(OCc3ccccc3)c2)Nc2c1sc(=S)n2-c1ccccc1 | -12 | 1.31 |
| COc1ccc2cc(-c3nc(CCN(C)C(=O)c4cccc(Cl)c4)no3)[nH]c2c1 | -9 | 1.75 |
| CC[C@H]1CN2C=NC(N3CCN(C(=O)Cc4ccccc4)CC3)=CC2=N1 | 56 | -2.27 |
| CC1(CO)CCCC1NCC(C)(O)C(F)(F)F (centres undefined) | 33 | -3.73 |
| COc1ccc(-c2cc3nc(C)cc(N4CCN(C/C=C/c5ccccc5)CC4)n3n2)cc1OC | 51 | -9.31 |
| Cc1noc2ncnc(N3CCC4(CC3)CC(=O)N(Cc3ccccc3)C4)c12 | -6 | 0.71 |
| CCOC(=O)Nc1cc(C2CC2)nn1-c1nc2c(c(=O)[nH]1)CCCC2 | 4 | -0.55 |
| COc1ccc(-c2cn3c(n2)CCC3)cc1 | -5 | 0.43 |
| CCCCn1c(NC(=O)c2ccccc2Cl)c(S(=O)(=O)c2ccccc2)c2nc3ccccc3nc21 | -7 | 0.7 |

| Compound | % Inhibition [%] | Z score |
| --- | --- | --- |
| Cc1ccc(S(=O)(=O)c2cn(CC(=O)Nc3ccc(C)c(C)c3)c3nc(C)ccc3c2=O)cc1 | -12 | 1.24 |
| O=C(CN1CCCN(c2ccc(C(F)(F)F)cn2)CC1)Nc1ccccc1 | 0 | 0.05 |
| Fc1ccc(Cc2nnc3n2CCCC3)cc1 | 3 | -0.52 |
| COc1ccc(C)c2sc(N(Cc3cccnc3)C(=O)c3ccn(C)n3)nc12 | -12 | 2 |
| Cc1ccc(CN2CCN([C@H]3CCN(Cc4ccccc4)C3)CC2)nn1 | 6 | -0.85 |
| CS(=O)(=O)N1CCC(Nc2ncnc3cc(Cl)ccc23)CC1 | 18 | -2.07 |
| Nc1n[nH]c(-c2ccc(Br)o2)n1 | 4 | -0.5 |
| O=C(NCCn1c(=O)[nH]c2ccsc2c1=O)c1cc(-c2ccc(F)cc2)c[nH]1 | -4 | 0.72 |
| O=C(Cn1nc(-n2cccn2)ccc1=O)NCc1ccco1 | -7 | 1.27 |
| CC(Nc1ccc(C#N)nc1)C1CCCOC1 (centres undefined) | 1 | -0.15 |
| Cc1cnc(NC(=O)c2cccc3ccccc23)s1 | -12 | 2.18 |
| COc1cc(C(=O)Nc2ccc(Nc3ccc(C)nn3)cc2)cc(OC)c1OC | 13 | -2.29 |
| Cc1nn(-c2ccc(Br)cc2)c(NC(=O)N(C)[C@@H](C)c2ccccc2F)c1C | 2 | -0.23 |
| O=C(NC[C@H](O)c1cccnc1)c1ncoc1C1CC1 | -7 | 0.94 |
| CC(C)(C)OC(=O)NC1CC(NCC(O)c2ccco2)C12CCC2 (centres undefined) | 0 | 0.02 |
| O=C(N[C@H](c1ccccc1F)C1CCCC1)C1CCN(C(=O)c2ccco2)CC1 | -9 | 0.87 |
| CC(=O)Oc1ccc(N2C(=O)[C@@H]3[C@H](Cc4ccccc4)N[C@]4(C(=O)Nc5c4ccc(Cl)c5C)[C@@H]3C2=O)cc1 | -4 | 0.38 |
| Cc1nn(-c2nc3ccccc3[nH]2)c(O)c1Cc1ccccc1 | 63 | -1.65 |
| CC(C)c1cc(NCCCn2ccnn2)nc(N)n1 | -5 | 0.75 |
